This is an account of results in PubChem BioAssay.

Molecules are shown by their SMILES. The source made the active and inactive calls.

Test [1] concerns Plasmodium falciparum Sir2 (PF13_0152, Sir2A). Description: Plasmodium falciparum Sir2A binding compounds – biochemical, small-molecule microarray, 635 nm fluorescence, primary screen (AID 1098).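 Also: score merges spot fluorescence intensity with its signal-to-noise ratio.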 The conditions noted are these: fluorescence 635 nm, higher = more signal.
Test [2] in a line: probe aDKK1 binding to arrayed compounds – biochemical, biotinylated probe, 635/667 nm fluorescence, primary screen (AID 1099).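 Also: score merges 667nm spot fluorescence with signal to noise across triplicate slides; reference of the scale not given here.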 The following applies: small-molecule microarray, higher = more signal.
Test [3] is described as follows: probe aCHRDL2 binding to arrayed compounds – biochemical, biotinylated probe, 635/667 nm fluorescence, primary screen (AID 1100). The conditions noted are these: small-molecule microarray, higher = more signal.
Test [4] is described as follows: change in splice reporter luminescence, either direction, cell-based, HEK293, spliceosome inhibition project, primary screen (AID 1101).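 Also: HEK293 cells carrying a splicing-competent luciferase reporter gene; test concentration not given here.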 The conditions noted are these: HEK293 splicing luciferase reporter, 24 h, higher = more signal, called active from +8 up or from −8 down. (Reporter assays use an easily measured gene product as a stand-in for the process of interest.)

The target in test [5] is Fibroblast growth factor 10 (Homo sapiens) (UniProt O15520). The test is described as follows: compounds binding fibroblast growth factor 10 – biochemical, small-molecule microarray, 635 nm fluorescence, primary screen (AID 1102). The following applies: FGF10 binding, fluorescence 635 nm, higher = more signal.
Chain of Fibroblast growth factor 10 (Homo sapiens) (O15520 whole entry, looked up): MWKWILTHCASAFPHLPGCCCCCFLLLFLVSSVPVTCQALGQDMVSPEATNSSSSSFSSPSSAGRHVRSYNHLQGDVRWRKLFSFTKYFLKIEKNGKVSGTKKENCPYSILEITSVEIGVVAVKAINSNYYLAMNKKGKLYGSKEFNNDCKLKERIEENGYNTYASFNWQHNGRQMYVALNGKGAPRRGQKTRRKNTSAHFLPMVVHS
In test [6] the test system is glycogen synthase kinase-3 (GSK3A per assay name; protocol says GSK3B). The test is described as follows: compounds binding glycogen synthase kinase-3 – biochemical, small-molecule microarray, 635 nm fluorescence, GSK3A, primary screen (AID 1103). Also: the record names both GSK3A and GSK3B. The following applies: fluorescence 635 nm, higher = more signal.
Test [7] deals with Epidermal growth factor receptor (Homo sapiens) (UniProt P00533). Description: compounds binding epidermal growth factor receptor – biochemical, small-molecule microarray, 635 nm fluorescence, primary screen (AID 1104).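 Also: score merges 667 nm emission intensity with spot signal to noise over triplicate slides.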 The conditions noted are these: EGFR binding, higher = more signal.
Chain of Epidermal growth factor receptor (Homo sapiens) (P00533 whole entry, looked up): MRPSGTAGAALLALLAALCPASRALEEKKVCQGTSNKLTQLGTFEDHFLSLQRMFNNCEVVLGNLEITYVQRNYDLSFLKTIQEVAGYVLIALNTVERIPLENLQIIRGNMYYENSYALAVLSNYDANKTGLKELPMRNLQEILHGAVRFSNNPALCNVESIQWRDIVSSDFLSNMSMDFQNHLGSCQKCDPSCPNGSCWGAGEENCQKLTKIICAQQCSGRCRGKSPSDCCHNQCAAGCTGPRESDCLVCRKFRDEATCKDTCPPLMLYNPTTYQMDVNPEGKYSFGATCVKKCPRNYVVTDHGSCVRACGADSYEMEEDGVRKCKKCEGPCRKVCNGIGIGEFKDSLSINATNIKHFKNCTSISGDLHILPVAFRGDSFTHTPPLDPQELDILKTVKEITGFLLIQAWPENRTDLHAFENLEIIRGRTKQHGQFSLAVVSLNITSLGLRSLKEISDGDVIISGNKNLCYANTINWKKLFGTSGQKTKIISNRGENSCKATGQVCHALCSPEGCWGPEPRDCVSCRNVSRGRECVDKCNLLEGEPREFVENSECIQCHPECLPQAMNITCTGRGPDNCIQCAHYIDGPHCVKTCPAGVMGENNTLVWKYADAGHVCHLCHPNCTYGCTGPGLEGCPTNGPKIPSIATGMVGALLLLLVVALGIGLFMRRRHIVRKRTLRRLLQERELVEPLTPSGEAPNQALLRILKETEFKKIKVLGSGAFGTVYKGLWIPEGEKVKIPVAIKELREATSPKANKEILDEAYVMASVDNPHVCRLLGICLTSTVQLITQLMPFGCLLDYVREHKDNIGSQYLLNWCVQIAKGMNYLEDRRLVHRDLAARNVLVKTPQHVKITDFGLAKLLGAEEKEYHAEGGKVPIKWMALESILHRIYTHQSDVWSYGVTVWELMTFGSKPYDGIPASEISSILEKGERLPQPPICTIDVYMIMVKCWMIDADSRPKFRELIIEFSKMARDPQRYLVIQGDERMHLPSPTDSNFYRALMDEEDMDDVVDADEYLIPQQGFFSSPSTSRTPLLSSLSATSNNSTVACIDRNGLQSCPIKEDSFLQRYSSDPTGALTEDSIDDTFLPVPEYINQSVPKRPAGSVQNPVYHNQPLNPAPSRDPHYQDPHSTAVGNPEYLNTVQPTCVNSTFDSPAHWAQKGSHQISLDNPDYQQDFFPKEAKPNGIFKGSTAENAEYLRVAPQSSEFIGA
The target in test [8] is Follistatin-related protein 3 (Homo sapiens) (UniProt O95633). Description: compounds binding follistatin-related protein 3 – biochemical, small-molecule microarray, 635 nm fluorescence, primary screen (AID 1105).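 Also: score merges emission near 667 nm and signal to noise per printed spot across three slides.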 The following applies: FSTL3 binding, higher = more signal.
Chain of Follistatin-related protein 3 (Homo sapiens) (O95633 whole entry, looked up): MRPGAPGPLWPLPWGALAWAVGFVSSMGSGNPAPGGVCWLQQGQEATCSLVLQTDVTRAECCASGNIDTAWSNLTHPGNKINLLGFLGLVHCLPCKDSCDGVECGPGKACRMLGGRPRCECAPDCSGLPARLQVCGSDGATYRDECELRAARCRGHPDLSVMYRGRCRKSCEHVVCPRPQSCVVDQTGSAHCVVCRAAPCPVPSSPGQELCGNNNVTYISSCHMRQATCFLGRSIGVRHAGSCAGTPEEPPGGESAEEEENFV
Test [9] has as its target Dickkopf-related protein 1 (Homo sapiens) (UniProt O94907). The test is described as follows: small molecules binding DKK1 protein – biochemical, small-molecule microarray, 635 nm fluorescence scan, primary screen (AID 1106).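 Also: score merges emission near 667 nm with signal to noise over three replicate slides.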 The conditions noted are these: higher = more signal.
Test [10] has as its system Inhibin beta A chain (activin A). The test is described as follows: small molecules binding activin A – biochemical, small-molecule microarray, 635 nm fluorescence scan, primary screen (AID 1107).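 Also: mouse activin A protein probed at 4.33 µg/mL on printed slides; score merges bound-protein fluorescence near 667 nm with spot signal-to-noise.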 The conditions noted are these: INHBA, higher = more signal.

Chain of Dickkopf-related protein 1 (Homo sapiens) (O94907 whole entry, looked up): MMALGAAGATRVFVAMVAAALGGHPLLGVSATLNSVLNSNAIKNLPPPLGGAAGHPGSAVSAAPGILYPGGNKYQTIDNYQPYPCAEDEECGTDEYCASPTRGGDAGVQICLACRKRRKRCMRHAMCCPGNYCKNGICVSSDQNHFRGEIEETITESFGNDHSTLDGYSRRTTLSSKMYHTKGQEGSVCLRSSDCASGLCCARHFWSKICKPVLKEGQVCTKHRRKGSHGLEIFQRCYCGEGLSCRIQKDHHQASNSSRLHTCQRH

Consider `C[C@H]1NC(=O)C([C@@H](C)OCc2ccccc2)NC(=O)[C@@]23C(=O)N[C@@H](Cc4ccccc4)C2[C@H](C)[C@@]2(C)O[C@H]2C3/C=C/C/C=C\CNC1=O` (stereo not given in full), for which the composite z-score is 0.0032 in [1]; -0.333 in test [2]; -0.603 in test [3]; 0.699 in [5]; -0.3 in test [6]; 0.281 in test [7]. In addition, the composite z-score turned out to be 0.511 in [8], 0.722 in [9] and 1.43 in test [10]. Besides, in test [4], the z-score is 0.219 (inactive).

For `COc1ccc([Si](C)(C)[C@H]2[C@H](CCO)O[C@@]3(C(=O)N(Cc4ccc(N5CCOC5=O)cc4)c4ccccc43)[C@@H]2C)cc1`, the composite z-score in test [1] was 0.901; in test [2] it was -0.0663; in [3] it was 0.171; in test [5] it was -0.0921; in [6], -0.155; in test [7], -0.197. Also, the composite z-score was -0.0181 in test [8], -0.524 in test [9] and 0.416 in [10]. The z-score in test [4] is -1.15 (inactive).

For the compound `CCCC[C@@H](O)C1=C(COC)Cn2c(=O)n(-c3ccccc3)c(=O)n2[C@H]1CO`, the composite z-score was -0.0092 in [1]; -0.399 in [2]; -0.318 in [3]; 0.035 in test [5]; 0.0617 in test [6]; -0.464 in test [7]. Besides, the values for the composite z-score in test [8], in test [9] and in test [10] were -0.0013, -0.184 and 0.749, respectively. In addition, the z-score in test [4] was -0.446 (inactive).

Turning to `N#Cc1ccc(C(O)C2C=CC3C(=O)N(c4ccccc4)C(=O)C3N2Nc2ccc([N+](=O)[O-])cc2)cc1` (stereo not given), the composite z-score was 1.37 in [1]; 0.904 in [2]; 1.16 in test [3]; 0.395 in test [5]; 1.09 in test [6]; -0.175 in test [7]. The values for the composite z-score in test [8], in [9] and in [10] were 0.516, -0.274 and 0.958, respectively. In addition, the z-score in test [4] was 0.448 (inactive).

As for `COc1ccc(CCNC(=O)[C@@]2(Sc3ccc(C)cc3)CC(=O)N(C(C)C)[C@@H]2c2ccc(CO)cc2)cc1`, the composite z-score in [1] is 1.41; in test [2], 0.0055; in test [3] it was 0.983; in test [5] it was -0.855; in test [6] it was -0.897; in test [7], -2.03. Besides, the figures for the composite z-score in test [8], in test [9] and in [10] were -1.45, -2 and -0.87, respectively. In addition, the z-score in test [4] is 0.239 (inactive).

`CCC[C@@H]1[C@@H](Sc2ccccc2)[C@@H](C(=O)O)[C@H](c2ccc(C)cc2)N1S(=O)(=O)c1ccc(C)cc1`: the composite z-score is 1.05 in test [1]; 0.505 in [2]; 0.284 in [3]; 1.25 in test [5]; 1.36 in test [6]; 0.163 in test [7]. Also, the composite z-score in test [8] was 1.34; in test [9], 0.188; in [10], 0.267. Also, in test [4], the z-score is -0.114 (inactive).

Consider `C=CCC(OC(C)=O)[C@@H]1[C@@H](N(Cc2cccc3ccccc23)C(=O)c2cccc3ccccc23)c2cc(OCCCO)ccc2N1C(=O)Cc1ccc2ccccc2c1` (stereo not given in full), for which the composite z-score in test [1] was -0.181; in test [2] it was -0.177; in test [3], 0.551; in [5], -0.0715; in test [6], -0.0273; in test [7], -0.117. In addition, the composite z-score in test [8] was 0.246; in test [9], -0.394; in test [10], 1.48. Moreover, the z-score in [4] is 0.341 (inactive).

In the case of `N[C@@H](Cc1ccccc1)Cn1cc(C2(O)CCCCC2)nn1`, the composite z-score in [1] was -0.431; in test [2], -0.149; in test [3] it was 0.174; in test [5], -0.493; in test [6], -0.507; in test [7], 0.0669. In addition, the composite z-score in test [8] was -0.133; in test [9] it was -0.0564; in test [10] it was -0.239. The z-score in [4] was 0.242 (inactive).

For `C=C(CC1([C@@H](NP(=O)(c2ccccc2)c2ccccc2)[C@H]2C[C@@H]2CCN(C(=O)OCC)S(=O)(=O)c2ccc(C)cc2)CC1)c1ccccc1`, the composite z-score in test [1] was found to be 0.827; in test [2] it was 1.31; in test [3] it was 1.23; in [5], 0.429; in test [6], 0.288; in test [7], 0.0577. The figures for the composite z-score in test [8], in [9] and in test [10] were 0.748, -0.636 and 1.17, respectively. Also, the z-score in test [4] is -2.39 (inactive).

`O=C1c2ccccc2[C@@]2(Cc3ccccc3N(Cc3ccccc3)C2=O)[C@H](c2ccc(CO)cc2)N1Cc1ccccc1`: the composite z-score in test [1] was 1.45; in [2], 0.617; in test [3] it was 0.819; in [5] it was -0.74; in test [6], -1.37; in [7], -0.949. In addition, the figures for the composite z-score in test [8], in test [9] and in test [10] were -0.604, -0.868 and 0.58, respectively. Also, the z-score in [4] was 1.18 (inactive).

With `COC(=O)[C@@]1(Cc2ccc(OC)cc2)[C@H]2c3cc(C(=O)N(C)C)n(Cc4ccsc4Br)c3C[C@H]2CN1C(=O)c1ccccc1`, the composite z-score was 0.895 in test [1]; 1.08 in test [2]; 0.826 in [3]; -0.0197 in [5]; -0.288 in test [6]; 0.374 in [7]. The composite z-score in [8] was -0.288; in [9], -0.414; in test [10], 0.758. For the same compound, in test [4], the z-score is -1.84 (inactive).

For the compound `Cc1ccc(S[C@]2(C(=O)NCCCN(C)C)CC(=O)N(Cc3ccccc3Cl)[C@@H]2c2ccc(CO)cc2I)cc1`, the composite z-score in test [1] was -0.393; in test [2], 0.844; in test [3] it was 0.864; in test [5], -1.29; in test [6], -1.19; in test [7], -1.3. Also, the composite z-score in test [8] was -0.551; in test [9], -1.39; in test [10] it was 1.4. For the same compound, the z-score in test [4] is -1.53 (inactive).

For `CN(C)CCCC[C@@H]1NC(=O)[C@@H]2C[C@H](C(=O)NCc3ccc(F)cc3)[C@H](c3ccc(O)cc3)N2C1=O`, the composite z-score is 1.56 in [1]; -0.126 in [2]; -0.0292 in test [3]; 1.47 in [5]; 0.941 in test [6]; 0.176 in [7]. Further, the values for the composite z-score in [8], in test [9] and in test [10] were 0.0719, 0.2 and -1.43, respectively. In addition, the z-score in test [4] is 0.104 (inactive).

For `C=CCC(OC(C)=O)[C@@H]1[C@@H](N(Cc2ccc(-c3ccccc3)cc2)C(=O)c2ccc(C)cc2)c2cc(OCCCO)ccc2N1C(=O)c1ccc2ccccc2c1` (stereo not given in full), the composite z-score in test [1] is -0.376; in [2] it was -0.165; in test [3], -0.093; in [5], 0.265; in test [6] it was -0.549; in test [7] it was -0.0575. Further, the figures for the composite z-score in test [8], in [9] and in [10] were 0.168, -0.134 and 0.944, respectively. In test [4], the z-score is -1.36 (inactive).

In the case of `COc1ccc(CC[C@H](O)c2cccc(OCC(=O)OC(C)(C)C)c2)cc1`, the composite z-score in [1] is 1.16; in [2], 0.15; in test [3], -0.0667; in test [5], 0.883; in test [6], 1.06; in [7], 0.344. The values for the composite z-score in [8], in test [9] and in test [10] were 1.09, 0.688 and -0.0035, respectively. The z-score in test [4] was 1.3 (inactive).
